Bioassay records deposited in PubChem BioAssay by National Center for Advancing Translational Sciences (NCATS).
TDP1 block: inhibitors of human tyrosyl-DNA phosphodiesterase TDP1; recombinant TDP1, AlphaScreen DNA substrate cleavage; Potency, µM (top dose mostly 130 µM), for the others: top-dose activity change, negative = inhibition, most hits filed as inhibitors; 350,000 compounds, 0.28% hits; also: potency is read from the fitted curve at half-maximal effect; nearly all actives have a fitted effect of over 40% in size
Target sequence (Q9NUW8 whole entry, looked up): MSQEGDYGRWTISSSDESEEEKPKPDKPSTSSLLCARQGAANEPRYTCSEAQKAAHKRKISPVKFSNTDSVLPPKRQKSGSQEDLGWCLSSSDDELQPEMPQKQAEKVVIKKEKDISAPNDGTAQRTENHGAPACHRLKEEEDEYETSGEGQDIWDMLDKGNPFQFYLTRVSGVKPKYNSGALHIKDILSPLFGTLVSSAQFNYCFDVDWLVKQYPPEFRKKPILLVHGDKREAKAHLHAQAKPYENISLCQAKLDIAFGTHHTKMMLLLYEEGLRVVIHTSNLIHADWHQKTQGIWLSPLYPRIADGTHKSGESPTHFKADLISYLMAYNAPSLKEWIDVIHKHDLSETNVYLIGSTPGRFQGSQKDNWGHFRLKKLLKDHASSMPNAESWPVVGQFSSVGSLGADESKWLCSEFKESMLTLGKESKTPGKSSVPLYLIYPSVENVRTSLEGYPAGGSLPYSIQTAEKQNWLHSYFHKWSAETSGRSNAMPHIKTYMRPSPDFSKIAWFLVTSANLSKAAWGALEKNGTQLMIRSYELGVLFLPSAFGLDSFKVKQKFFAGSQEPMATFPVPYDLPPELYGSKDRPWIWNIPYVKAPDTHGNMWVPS
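E. coli-derived human Tdp1, 1 nM final. Cpd preinc 15 min RT; substrate 15 nM final, 5 min RT; AS bead mix 10 ug/ml final, 10 min RT. Signal loss = tyrosine-FITC cleavage. No-enzyme wells = max signal.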
CtBP-E1A inh: CtBP/E1A binding inhibition; 340,000 compounds, 0.49% hits; AlphaScreen GST-E1A/His-CtBP binding, 1536-well; hits give low values; activity change, % (concentration not given with the values); in the data active = activity change below about -65%; inconclusive = mostly about -30% to -63%
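Protein mix (5X: 125 nM each GST-E1A, His-CtBP) was incubated with pinned compound 2 h at 37 deg C in dark, in 50 mM Tris pH 8.0 buffer with 300 mM NaCl. Glutathione donor and nickel acceptor beads followed; AlphaScreen signal read after 1 h.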
Six1-Eya2 blk: blocks human Six1 binding to Eya2; Q15475+O00167; AlphaScreen GST-Six1/His-Eya2 binding, biochemical; hits give low values; activity change, % (test concentration not listed); 360,000 compounds, 0.56% hits; AID 651725; in the data active = activity change below about -65%; inconclusive = mostly about -30% to -63%
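GST-Six1 + His-Eya2 (5X stock: 250/500 nM); Tris pH 8.0, 300 mM NaCl, 0.05% BSA, 0.02% Tween 20; GSH donor/Ni acceptor beads; 1 h 37 °C dark; AlphaScreen readout.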
DT40 TDP1 CPT: DT40-hTDP1 cell growth loss with CPT. chicken DT40 Tdp1-/-;hTDP1 cells + 20 nM CPT, ATP luminescence, 48 h. Potency, µM (highest dose often 46.2 µM), without a hit: top-dose activity change, negative = growth inhibition, actives largely listed as inhibitors. 420,000 compounds, 12% hits. AID 686979; also: potency is read from the fitted curve at half-maximal effect; nearly all actives have a fitted effect of over 55% in size
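Cell growth measured by CellTiter-Glo luminescence after a minimum 48 h, 37 C compound exposure with 20 nM CPT in Tdp1-knockout DT40 cells stably expressing hTDP1, seeded 400/well; qHTS titration format.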
DT40 TDP1 no CPT: qHTS for Inhibitors of human tyrosyl-DNA phosphodiesterase 1 (TDP1): qHTS in cells in absence of CPT; DT40 Tdp1-/- hTDP1 cells, no CPT, ATP luminescence, 48 h; Potency, µM (doses to about 46.2 µM), for inactives: at the top dose activity change, negative = growth inhibition, usual class: inhibitors; 420,000 compounds, 15% hits; AID 686978, 2013; also: potency is read from the fitted curve at half-maximal effect; nearly all actives have a fitted effect of over 55% in size
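Growth of hTDP1-complemented DT40 Tdp1-knockout cells is measured by ATP luminescence after at least 48 hr compound exposure at 37 °C, with DMSO substituting for the 20 nM CPT used in the parallel screen.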
IL1B secr inh: blocks inflammasome-driven IL-1 beta release; THP-1 LPS/ATP IL-1B secretion, AlphaLISA, 16 h; hits give low values; activity change, % at 57.5 µM; 360,000 compounds, 4.7% hits; in the data active = activity change below about -50%; inconclusive = mostly about -30% to -49%
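Secreted IL-1B measured by AlphaLISA bead assay after 16 h compound exposure of THP-1 cells; compounds (final up to 57.5 uM) added 1 h before LPS (250 ng/mL) and ATP (1.25 mM) stimulation; lower signal means less secretion.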
Starred values were filed as active, the others as inactive; ? = inconclusive; . = no result shown; [ ] = dose if it differs, or a comment. Shown are actives, neighbours in structure and some others; about 18% of the full set was active somewhere. Unless noted, calls follow the shape of the dose curve; as a rule, active = well fitted curve in the direction sought with a large enough effect; inconclusive = small, poorly fitted or top-dose-only effect, or another doubt; inactive = no such curve, though single readings can be large; an effect the other way counts as inactive or inconclusive. % is scaled to controls: 0 for no effect and ±100 for the full control effect.

SMILES	TDP1 block	CtBP-E1A inh	Six1-Eya2 blk	DT40 TDP1 CPT	DT40 TDP1 no CPT	IL1B secr inh
Nc1ccccc1Nc1c(F)c(F)nc(F)c1Cl	.	-16.6	-21.2	2.4%	-0.1%	31.5
O=C(NC1CC1)c1ccc2c(c1)N(Cc1ccccc1)CCS2	4.7%	-8.4	-6.5	?	-20.8%	-24.0
Cc1cccc(C)c1OCC(=O)N1CCc2ccccc2C1	.	-2.2	22.6	?	?	-81.9*
Cc1cccc(OCC(O)CN2C(C)(C)CC(O)CC2(C)C)c1 (centres undefined)	5.1%	2.7	7.0	-18.9%	-17.7%	-1.7
O=C(CSc1nnnn1C1CC2CCC1C2)Nc1ccnc2ccccc12 (centres undefined)	4.2%	-2.8	-11.9	0.164µM*	0.164µM*	-17.7
COc1cc2c(cc1OC)[C@@H](NC(=O)C(C)C)[C@H](O)C2	0.4%[56.1 µM]	5.0	8.7	-12.3%	5.8%	-6.1
N#Cc1nc(N2CCCCC2)nc(N2CCCCC2)n1	-11.4%	.	.	?	12.6µM*	.
Cc1ccc(C)c(S(=O)(=O)c2cn(C)c3cc(N4CCCCC4C)c(F)cc3c2=O)c1 (centres undefined)	6.2%	.	.	20.6µM*	20.6µM*	.
COc1ccc(CNCCC2(C(C)C)CCOC(C)(C)C2)cc1 (centres undefined)	2.9%	.	1.2	-15.5%	?	10.4
COc1ccccc1CCc1nnc(CCC(=O)N(C)Cc2cccc3cnccc23)o1	3.0%	-3.4	2.2	?	23.1µM*	-8.3
CC(C)NC(=O)CN1C(=O)COc2ccc(S(=O)(=O)N3CCCCCC3)cc21	0.0%	.	.	-1.3%	1.2%	.
COc1cccc(/C(C)=N/N=C(\C)c2cccc(OC)c2)c1	.	37.2	9.7	-4.1%	-1.0%	?
COc1ccc(N2CC(C(=O)Nc3nc4ccc(F)cc4s3)CC2=O)c(OC)c1 (centres undefined)	2.8%	-6.0	-8.2	?	?	7.3
CCN(CCCNC(=O)CN1C(=O)COc2ccc(S(=O)(=O)N3CCC(C)CC3)cc21)Cc1ccccc1	0.8%	-1.5	-8.6	?	-20.5%	.
c1cncc(CNc2ncnc3ccc(-c4cccnc4)cc23)c1	2.2%	.	.	0.0065µM*	11.6µM*	.
O=C(/C=C/C=C/c1ccccc1)c1ccco1	5.1%	.	-4.4	?	18.4µM*	?
Cc1ccc(-c2c[n+](CC(=O)Nc3ccccc3C)c3n2CCC3)cc1	1.4%	-9.4	-8.3	?	?	-53.1*
O=C1c2c([N+](=O)[O-])cc([N+](=O)[O-])cc2S(=O)N1Cc1ccccc1 (centres undefined)	9.8%	-4.9	-4.2	0.9%	17.1%	-9.2
OCCNc1nc(N2CCCCC2)nc2ccccc12	.	0.7	-4.6	-5.0%	-13.7%	11.6
COc1cc2cc(C(C)(C)O)oc(=O)c2cc1OC	0.2%	-3.2	1.0	?	0.3%	-5.4
COc1ccc(C)cc1NC(=O)CSc1nc(=O)n(CCCN2CCOCC2)c2c1CCCC2	.	-2.4	-6.1	?	?	-17.2
CC(=O)Nc1cc(NC(C)=O)cc(C(=O)OCC(=O)N(c2ccccc2)C2CCS(=O)(=O)C2)c1 (centres undefined)	44.7µM*	.	-29.4	10.1%	14.1%	-8.8
COc1ccc(CCNC(=O)c2cc3c(=O)n4cccc(C)c4nc3n(Cc3ccncc3)c2=N)cc1	4.8%	.	.	.	.	.
O=C(CCc1nc2ccccc2c(=O)[nH]1)Nc1cc(C(F)(F)F)ccc1N1CCCC1	3.8%	0.0	7.8	-19.0%	-0.8%	69.1
COc1ccc(C2(C(=O)NCC3Cc4cccc(-c5nc(C)cnc5C)c4O3)CCCC2)cc1 (centres undefined)	.	.	.	?	-22.3%	.
SMILES	TDP1 block	CtBP-E1A inh	Six1-Eya2 blk	DT40 TDP1 CPT	DT40 TDP1 no CPT	IL1B secr inh
COC(=O)C1CCN(C(=O)COC(=O)[C@@H]2CC(O)CN2S(=O)(=O)c2ccc3c(c2)OCCO3)CC1 (some centres undefined)	0.0%	-23.4	2.4	4.8%	0.6%	4.9
COCCNC(=O)c1cc(S(=O)(=O)N(C)c2ccccc2OC)ccc1C	4.8%	2.0	14.9	-17.5%	?	5.9
CCOC(=O)/C=C/C(=O)N1CCN(C(=O)/C=C/C(=O)OCC)CC1	.	4.0	10.1	?	20.6µM*	-100.1*
COc1ccc(NC(=O)c2c(NCc3ccc(C)o3)sc3c2CCC(C)C3)c(OC)c1 (centres undefined)	9.5%	.	.	20.6µM*	?	.
CC(=O)N1CCN=C1SCc1ccc(C(F)(F)F)cc1	0.3%	.	2.1	-1.9%	-0.6%	-6.3
CCO[C@H]1OC(C(=O)N2CCN(Cc3ccc4c(c3)OCO4)CC2)=C[C@@H](c2ccccc2)[C@@H]1CCCO	3.8%	-5.5	-5.5	?	?	-8.1
COc1cc(/C=C/c2nc(N)nc(-c3ccccc3O)n2)cc(OC)c1OC	3.0%	-12.7	-24.1	?	10.3µM*	6.6
CC(C)N(C(=O)CSc1nn2c(=O)c(C(C)(C)C)nnc2s1)c1ccccc1	5.8%	0.0	22.5	20.6µM*	?	-50.0*
COc1ccc2c(c1)-c1nc(NC(=O)c3cc(Cl)ccc3OC)sc1CC2	-7.4%	.	.	8.2µM*	?	.
CCCc1cc(=O)oc2cc(C)cc(OCC(=O)NC(Cc3c[nH]c4ccc(O)cc34)C(=O)O)c12 (centres undefined)	.	-3.7	1.7	5.5%	1.3%	13.5
CN(C)CCCNc1cc(-c2ccccc2)nc2cc(-c3cccc(F)c3)nn12	.	.	9.9	?	7.31µM*	-88.0*
Fc1ccc(-c2noc3ncnc(N4CCCCC4)c23)cc1	1.1%	.	.	18.4µM*	23.1µM*	.
CCOc1cc2c(c3c1C(c1ccccc1)N(S(=O)(=O)c1ccc(C)cc1)C3)C(=O)C=CC2=O (centres undefined)	.	-1.1	-12.0	0.517µM*	0.581µM*	-117.8*
Cn1c(=O)c2[nH]c(SCCN)nc2n(C)c1=S	.	-2.4	0.0	4.6%	9.8%	29.9
COC(=O)[C@H](C)NC(=O)c1cc2c(cn1)[nH]c1ccccc12	.	-2.2	1.1	18.4µM*	18.4µM*	-85.5*
Cc1cccc(N2CCN(CC(O)COc3ccccc3)CC2)c1 (centres undefined)	.	-1.4	-10.9	-5.0%	8.1%	-15.0
CCc1nc2ccc(C(=O)Nc3cccc(NS(C)(=O)=O)c3)cn2c1N(CCC(C)C)CCN(C)C	.	0.7	-4.4	16.4µM*	18.4µM*	?
Cc1ccc(-c2ccc(CN3C(CC(C)C)C(=O)N(Cc4cn(Cc5ccco5)nn4)CCS3(=O)=O)cc2)cc1 (centres undefined)	.	5.8	-1.9	4.3%	?	-16.4
